Substitutions are numbered along the chain they refer to.
Experiments:
Assay in all cases: PBM; 200 nM protein, PBS
Conditions in all cases: dsDNA, one strand shown
NKX2-6 [1] = molecular target: T1, NKX2-6 (Homo sapiens, UniProt A6NCS4 118-204, R150C)
T1 sequence: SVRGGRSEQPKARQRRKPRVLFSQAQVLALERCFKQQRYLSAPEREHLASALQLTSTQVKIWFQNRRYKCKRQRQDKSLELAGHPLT

HOXD13 [2] = molecular target: HOXD13 (Homo sapiens, UniProt P35453 263-343, T313R)
HOXD13 [3] = molecular target: HOXD13 (Homo sapiens, UniProt P35453 263-343)
HOXD13 [4] = molecular target: HOXD13 (Homo sapiens, UniProt P35453 263-343, T313A)
NKX2-6 [5] = molecular target: T2, NKX2-6 (Homo sapiens, UniProt A6NCS4 118-204, F151L)
T2 sequence: T1 sequence with C33R, F34L

ALX3 [6] = molecular target: ALX3 (Homo sapiens, UniProt O95076 139-225, N203Q)
ALX3 [7] = molecular target: ALX3 (Homo sapiens, UniProt O95076 139-225)
ALX3 [8] = molecular target: ALX3 (Homo sapiens, UniProt O95076 139-225, L168Q)
ALX3 [9] = molecular target: ALX3 (Homo sapiens, UniProt O95076 139-225, L168V)
ALX3 [10] = molecular target: ALX3 (Homo sapiens, UniProt O95076 139-225, N203S)
HOXC9 [11] = molecular target: HOXC9 (Homo sapiens, UniProt P31274 178-260)
HOXC9 [12] = molecular target: HOXC9 (Homo sapiens, UniProt P31274 178-260, R193K)
ALX1 [13] = molecular target: ALX1 (Homo sapiens, UniProt Q15699 118-204, L144V)
ALX1 [14] = molecular target: ALX1 (Homo sapiens, UniProt Q15699 118-204, L144R)
NKX3-2 [15] = molecular target: NKX3-2 (Homo sapiens, UniProt P78367 192-278, P234S)
ALX1 [16] = molecular target: ALX1 (Homo sapiens, UniProt Q15699 118-204)
NKX3-2 [17] = molecular target: NKX3-2 (Homo sapiens, UniProt P78367 192-278)
MSX2 [18] = molecular target: MSX2 (Homo sapiens, UniProt P35548 130-214)
HOXC9 [19] = molecular target: HOXC9 (Homo sapiens, UniProt P31274 178-260, R222W)
MSX2 [20] = molecular target: MSX2 (Homo sapiens, UniProt P35548 130-214, F161Y)
HOXA4 = HOXA4 (Homo sapiens, UniProt Q00056 201-287)
NKX2-6 [21] = molecular target: T3, NKX2-6 (Homo sapiens, UniProt A6NCS4 118-204)
T3 sequence: T1 sequence with C33R

CRX = CRX (Homo sapiens, UniProt O43186 26-111, E42D)
PROP1 [22] = molecular target: PROP1 (Homo sapiens, UniProt O75360 56-141)
PROP1 [23] = molecular target: PROP1 (Homo sapiens, UniProt O75360 56-141, R99H)
PROP1 [24] = molecular target: PROP1 (Homo sapiens, UniProt O75360 56-141, F88S)
MSX2 [25] = molecular target: MSX2 (Homo sapiens, UniProt P35548 130-214, R199I)
PITX2 = PITX2 (Homo sapiens, UniProt Q99697 72-157)

Chain of ALX1 (Homo sapiens, UniProt Q15699 118-204, L144V) (Q15699 118-204 L144V): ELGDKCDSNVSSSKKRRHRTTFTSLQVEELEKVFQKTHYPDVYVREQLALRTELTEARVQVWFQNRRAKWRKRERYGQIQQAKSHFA
Chain of HOXD13 (Homo sapiens, UniProt P35453 263-343, T313R) (P35453 263-343 T313R): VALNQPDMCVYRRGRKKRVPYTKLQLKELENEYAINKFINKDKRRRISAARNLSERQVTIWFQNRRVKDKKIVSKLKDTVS
Chain of NKX3-2 (Homo sapiens, UniProt P78367 192-278, P234S) (P78367 192-278 P234S): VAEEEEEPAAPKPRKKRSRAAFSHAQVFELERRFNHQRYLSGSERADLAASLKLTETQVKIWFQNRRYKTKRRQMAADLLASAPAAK
Chain of HOXC9 (Homo sapiens, UniProt P31274 178-260) (P31274 178-260): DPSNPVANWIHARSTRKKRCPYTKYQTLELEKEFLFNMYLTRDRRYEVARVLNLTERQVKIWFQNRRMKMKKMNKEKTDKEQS
Chain of MSX2 (Homo sapiens, UniProt P35548 130-214) (P35548 130-214): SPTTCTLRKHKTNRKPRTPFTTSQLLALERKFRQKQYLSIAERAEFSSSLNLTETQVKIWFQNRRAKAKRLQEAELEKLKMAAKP
Chain of MSX2 (Homo sapiens, UniProt P35548 130-214, R199I) (P35548 130-214 R199I): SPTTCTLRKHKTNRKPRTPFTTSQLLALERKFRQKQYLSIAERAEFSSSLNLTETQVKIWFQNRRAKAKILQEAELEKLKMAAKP
Chain of PROP1 (Homo sapiens, UniProt O75360 56-141) (O75360 56-141): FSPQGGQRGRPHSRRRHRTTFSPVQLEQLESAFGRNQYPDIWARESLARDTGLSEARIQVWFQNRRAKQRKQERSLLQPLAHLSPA
Chain of ALX1 (Homo sapiens, UniProt Q15699 118-204) (Q15699 118-204): as the sequence (Q15699 118-204 L144V) above, with V27L counted along it
Chain of HOXD13 (Homo sapiens, UniProt P35453 263-343) (P35453 263-343): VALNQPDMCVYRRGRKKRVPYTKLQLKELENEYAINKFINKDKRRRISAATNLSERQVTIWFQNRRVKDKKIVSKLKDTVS
Chain of NKX3-2 (Homo sapiens, UniProt P78367 192-278) (P78367 192-278): as the sequence (P78367 192-278 P234S) above, with S43P counted along it
Chain of MSX2 (Homo sapiens, UniProt P35548 130-214, F161Y) (P35548 130-214 F161Y): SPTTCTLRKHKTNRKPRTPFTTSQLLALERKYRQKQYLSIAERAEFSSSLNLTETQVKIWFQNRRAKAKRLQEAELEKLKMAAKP
Chain of HOXC9 (Homo sapiens, UniProt P31274 178-260, R222W) (P31274 178-260 R222W): as the sequence (P31274 178-260) above, with R45W counted along it
Chain of ALX1 (Homo sapiens, UniProt Q15699 118-204, L144R) (Q15699 118-204 L144R): as the sequence (Q15699 118-204 L144V) above, with V27R counted along it
Chain of HOXD13 (Homo sapiens, UniProt P35453 263-343, T313A) (P35453 263-343 T313A): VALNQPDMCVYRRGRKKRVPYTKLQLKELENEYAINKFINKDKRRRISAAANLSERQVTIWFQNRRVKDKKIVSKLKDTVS
Chain of PROP1 (Homo sapiens, UniProt O75360 56-141, R99H) (O75360 56-141 R99H): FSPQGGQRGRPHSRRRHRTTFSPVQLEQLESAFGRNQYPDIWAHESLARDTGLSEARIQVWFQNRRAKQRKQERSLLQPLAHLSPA
Chain of PROP1 (Homo sapiens, UniProt O75360 56-141, F88S) (O75360 56-141 F88S): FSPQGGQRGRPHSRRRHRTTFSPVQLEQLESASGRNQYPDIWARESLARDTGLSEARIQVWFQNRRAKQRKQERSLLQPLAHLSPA
Chain of ALX3 (Homo sapiens, UniProt O95076 139-225) (O95076 139-225): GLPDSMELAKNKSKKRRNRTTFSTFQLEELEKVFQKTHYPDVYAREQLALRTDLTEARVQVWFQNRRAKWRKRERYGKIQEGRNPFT
Chain of ALX3 (Homo sapiens, UniProt O95076 139-225, N203S) (O95076 139-225 N203S): as the sequence (O95076 139-225) above, with N65S counted along it
Chain of CRX (O43186 26-111 E42D): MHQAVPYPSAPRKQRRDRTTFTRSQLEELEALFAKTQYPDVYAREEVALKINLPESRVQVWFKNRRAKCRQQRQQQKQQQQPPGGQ
Chain of ALX3 (Homo sapiens, UniProt O95076 139-225, L168Q) (O95076 139-225 L168Q): as the sequence (O95076 139-225) above, with L30Q counted along it
Chain of HOXC9 (Homo sapiens, UniProt P31274 178-260, R193K) (P31274 178-260 R193K): as the sequence (P31274 178-260) above, with R16K counted along it
Chain of HOXA4 (Q00056 201-287): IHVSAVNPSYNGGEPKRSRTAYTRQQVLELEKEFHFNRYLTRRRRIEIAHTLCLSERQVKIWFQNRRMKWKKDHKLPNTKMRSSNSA
Chain of ALX3 (Homo sapiens, UniProt O95076 139-225, L168V) (O95076 139-225 L168V): as the sequence (O95076 139-225) above, with L30V counted along it
Chain of ALX3 (Homo sapiens, UniProt O95076 139-225, N203Q) (O95076 139-225 N203Q): as the sequence (O95076 139-225) above, with N65Q counted along it

Sequence: ACCCTGCC
- binding signal (NKX2-6 [1]): 9.52 upbm affinity estimate (log intensity, higher = more binding, comparable within an allelic series)
- binding signal (HOXD13 [2]): 9.6 upbm affinity estimate (log intensity, higher = more binding, comparable within an allelic series)
- binding signal (HOXD13 [3]): 9.65 upbm affinity estimate (log intensity, higher = more binding, comparable within an allelic series)
- binding signal (HOXD13 [4]): 9.68 upbm affinity estimate (log intensity, higher = more binding, comparable within an allelic series)

Sequence: ACAAGTGC
- binding signal (NKX2-6 [1]): 11.5 upbm affinity estimate (log intensity, higher = more binding, comparable within an allelic series)
- binding signal (NKX2-6 [5]): 10.6 upbm affinity estimate (log intensity, higher = more binding, comparable within an allelic series)

Sequence: CCGTGCCG
- binding signal (NKX2-6 [1]): 9.27 upbm affinity estimate (log intensity, higher = more binding, comparable within an allelic series)
- binding signal (ALX3 [6]): 7.7 upbm affinity estimate (log intensity, higher = more binding, comparable within an allelic series)
- binding signal (HOXD13 [2]): 9.53 upbm affinity estimate (log intensity, higher = more binding, comparable within an allelic series)
- binding signal (HOXD13 [3]): 9.45 upbm affinity estimate (log intensity, higher = more binding, comparable within an allelic series)
- binding signal (ALX3 [7]): 7.7 upbm affinity estimate (log intensity, higher = more binding, comparable within an allelic series)
- binding signal (ALX3 [8]): 7.76 upbm affinity estimate (log intensity, higher = more binding, comparable within an allelic series)
- binding signal (HOXD13 [4]): 9.84 upbm affinity estimate (log intensity, higher = more binding, comparable within an allelic series)
- binding signal (ALX3 [9]): 7.72 upbm affinity estimate (log intensity, higher = more binding, comparable within an allelic series)
- binding signal (ALX3 [10]): 7.71 upbm affinity estimate (log intensity, higher = more binding, comparable within an allelic series)

Sequence: CATGGTAA
- binding signal (HOXC9 [11]): 10.9 upbm affinity estimate (log intensity, higher = more binding, comparable within an allelic series)
- binding signal (HOXC9 [12]): 11 upbm affinity estimate (log intensity, higher = more binding, comparable within an allelic series)

Sequence: CGCGGGCC
- binding signal (NKX2-6 [1]): 9.38 upbm affinity estimate (log intensity, higher = more binding, comparable within an allelic series)
- binding signal (ALX1 [13]): 6.41 upbm affinity estimate (log intensity, higher = more binding, comparable within an allelic series)
- binding signal (ALX1 [14]): 6.28 upbm affinity estimate (log intensity, higher = more binding, comparable within an allelic series)
- binding signal (NKX3-2 [15]): 10.4 upbm affinity estimate (log intensity, higher = more binding, comparable within an allelic series)
- binding signal (ALX1 [16]): 6.3 upbm affinity estimate (log intensity, higher = more binding, comparable within an allelic series)
- binding signal (NKX3-2 [17]): 10.4 upbm affinity estimate (log intensity, higher = more binding, comparable within an allelic series)

Sequence: ACCCTTAT
- binding signal (HOXC9 [11]): 10.8 upbm affinity estimate (log intensity, higher = more binding, comparable within an allelic series)
- binding signal (MSX2 [18]): 10.8 upbm affinity estimate (log intensity, higher = more binding, comparable within an allelic series)
- binding signal (HOXC9 [19]): 10.2 upbm affinity estimate (log intensity, higher = more binding, comparable within an allelic series)
- binding signal (MSX2 [20]): 10.7 upbm affinity estimate (log intensity, higher = more binding, comparable within an allelic series)

Sequence: ATGAGAAT
- binding signal (HOXC9 [11]): 10.8 upbm affinity estimate (log intensity, higher = more binding, comparable within an allelic series)
- binding signal (HOXA4): 11.2 upbm affinity estimate (log intensity, higher = more binding, comparable within an allelic series)

Sequence: CGTAACGC
- binding signal (HOXC9 [11]): 10.6 upbm affinity estimate (log intensity, higher = more binding, comparable within an allelic series)

Sequence: AAAGTGCA
- binding signal (NKX2-6 [1]): 11.2 upbm affinity estimate (log intensity, higher = more binding, comparable within an allelic series)
- binding signal (NKX2-6 [21]): 12.2 upbm affinity estimate (log intensity, higher = more binding, comparable within an allelic series)
- binding signal (NKX2-6 [5]): 10.1 upbm affinity estimate (log intensity, higher = more binding, comparable within an allelic series)

Sequence: ATTAGAGG
- binding signal (HOXC9 [11]): 10.9 upbm affinity estimate (log intensity, higher = more binding, comparable within an allelic series)
- binding signal (HOXC9 [19]): 10.2 upbm affinity estimate (log intensity, higher = more binding, comparable within an allelic series)

Sequence: GATTAAGA
- binding signal (CRX): 12.7 upbm affinity estimate (log intensity, higher = more binding, comparable within an allelic series)

Sequence: ACCTGGTG
- binding signal (NKX2-6 [1]): 9.61 upbm affinity estimate (log intensity, higher = more binding, comparable within an allelic series)
- binding signal (PROP1 [22]): 6.8 upbm affinity estimate (log intensity, higher = more binding, comparable within an allelic series)
- binding signal (PROP1 [23]): 6.74 upbm affinity estimate (log intensity, higher = more binding, comparable within an allelic series)
- binding signal (PROP1 [24]): 6.77 upbm affinity estimate (log intensity, higher = more binding, comparable within an allelic series)

Sequence: CTAATCAA
- binding signal (MSX2 [25]): 11 upbm affinity estimate (log intensity, higher = more binding, comparable within an allelic series)

Sequence: AAGTGCTC
- binding signal (NKX2-6 [1]): 11.6 upbm affinity estimate (log intensity, higher = more binding, comparable within an allelic series)
- binding signal (NKX3-2 [15]): 12.5 upbm affinity estimate (log intensity, higher = more binding, comparable within an allelic series)
- binding signal (NKX3-2 [17]): 12.7 upbm affinity estimate (log intensity, higher = more binding, comparable within an allelic series)

Sequence: GCCCACGA
- binding signal (NKX2-6 [1]): 9.49 upbm affinity estimate (log intensity, higher = more binding, comparable within an allelic series)
- binding signal (ALX1 [13]): 6.38 upbm affinity estimate (log intensity, higher = more binding, comparable within an allelic series)
- binding signal (ALX1 [14]): 6.28 upbm affinity estimate (log intensity, higher = more binding, comparable within an allelic series)
- binding signal (ALX1 [16]): 6.37 upbm affinity estimate (log intensity, higher = more binding, comparable within an allelic series)

Sequence: GCTCTTAA
- binding signal (HOXC9 [11]): 11 upbm affinity estimate (log intensity, higher = more binding, comparable within an allelic series)
- binding signal (HOXC9 [19]): 10.2 upbm affinity estimate (log intensity, higher = more binding, comparable within an allelic series)

Sequence: ATTGCGCA
- binding signal (HOXC9 [11]): 10.8 upbm affinity estimate (log intensity, higher = more binding, comparable within an allelic series)
- binding signal (HOXC9 [19]): 10.1 upbm affinity estimate (log intensity, higher = more binding, comparable within an allelic series)

Sequence: GTCGATAA
- binding signal (HOXC9 [11]): 10.9 upbm affinity estimate (log intensity, higher = more binding, comparable within an allelic series)
- binding signal (PROP1 [22]): 8.04 upbm affinity estimate (log intensity, higher = more binding, comparable within an allelic series)
- binding signal (HOXC9 [19]): 10.3 upbm affinity estimate (log intensity, higher = more binding, comparable within an allelic series)

Sequence: CACAGGCC
- binding signal (NKX2-6 [1]): 9.58 upbm affinity estimate (log intensity, higher = more binding, comparable within an allelic series)
- binding signal (PROP1 [22]): 6.73 upbm affinity estimate (log intensity, higher = more binding, comparable within an allelic series)
- binding signal (PROP1 [23]): 6.9 upbm affinity estimate (log intensity, higher = more binding, comparable within an allelic series)
- binding signal (PROP1 [24]): 6.72 upbm affinity estimate (log intensity, higher = more binding, comparable within an allelic series)

Sequence: GAACATTC
- binding signal (HOXC9 [11]): 10.5 upbm affinity estimate (log intensity, higher = more binding, comparable within an allelic series)

Sequence: ATTGCACA
- binding signal (HOXC9 [11]): 10.8 upbm affinity estimate (log intensity, higher = more binding, comparable within an allelic series)

Sequence: GCCGACCA
- binding signal (NKX2-6 [1]): 9.61 upbm affinity estimate (log intensity, higher = more binding, comparable within an allelic series)
- binding signal (PITX2): 7.83 upbm affinity estimate (log intensity, higher = more binding, comparable within an allelic series)

Sequence: GATAAGTA
- binding signal (NKX2-6 [1]): 11.6 upbm affinity estimate (log intensity, higher = more binding, comparable within an allelic series)
- binding signal (NKX2-6 [21]): 13.3 upbm affinity estimate (log intensity, higher = more binding, comparable within an allelic series)
- binding signal (NKX2-6 [5]): 10.6 upbm affinity estimate (log intensity, higher = more binding, comparable within an allelic series)

Sequence: AAGTACAT
- binding signal (NKX2-6 [1]): 11.6 upbm affinity estimate (log intensity, higher = more binding, comparable within an allelic series)
- binding signal (NKX3-2 [15]): 12.4 upbm affinity estimate (log intensity, higher = more binding, comparable within an allelic series)
- binding signal (NKX3-2 [17]): 12.6 upbm affinity estimate (log intensity, higher = more binding, comparable within an allelic series)

Sequence: AGCGGGGC
- binding signal (MSX2 [25]): 9.48 upbm affinity estimate (log intensity, higher = more binding, comparable within an allelic series)
- binding signal (HOXD13 [2]): 9.49 upbm affinity estimate (log intensity, higher = more binding, comparable within an allelic series)
- binding signal (HOXD13 [3]): 9.31 upbm affinity estimate (log intensity, higher = more binding, comparable within an allelic series)
- binding signal (MSX2 [18]): 9.55 upbm affinity estimate (log intensity, higher = more binding, comparable within an allelic series)
- binding signal (HOXD13 [4]): 9.49 upbm affinity estimate (log intensity, higher = more binding, comparable within an allelic series)
- binding signal (MSX2 [20]): 9.55 upbm affinity estimate (log intensity, higher = more binding, comparable within an allelic series)

Sequence: AGCCCACC
- binding signal (MSX2 [25]): 9.45 upbm affinity estimate (log intensity, higher = more binding, comparable within an allelic series)
- binding signal (MSX2 [18]): 9.52 upbm affinity estimate (log intensity, higher = more binding, comparable within an allelic series)
- binding signal (MSX2 [20]): 9.47 upbm affinity estimate (log intensity, higher = more binding, comparable within an allelic series)

Sequence: CCAATCAA
- binding signal (MSX2 [25]): 11 upbm affinity estimate (log intensity, higher = more binding, comparable within an allelic series)

Sequence: ATACATAA
- binding signal (MSX2 [25]): 11 upbm affinity estimate (log intensity, higher = more binding, comparable within an allelic series)
- binding signal (MSX2 [18]): 11.6 upbm affinity estimate (log intensity, higher = more binding, comparable within an allelic series)
- binding signal (MSX2 [20]): 11.4 upbm affinity estimate (log intensity, higher = more binding, comparable within an allelic series)

Sequence: TAATCAAA
- binding signal (MSX2 [25]): 11.1 upbm affinity estimate (log intensity, higher = more binding, comparable within an allelic series)
- binding signal (MSX2 [18]): 12.4 upbm affinity estimate (log intensity, higher = more binding, comparable within an allelic series)
- binding signal (MSX2 [20]): 12.1 upbm affinity estimate (log intensity, higher = more binding, comparable within an allelic series)

Sequence: GAGGTGGC
- binding signal (MSX2 [25]): 9.4 upbm affinity estimate (log intensity, higher = more binding, comparable within an allelic series)
- binding signal (ALX1 [13]): 6.34 upbm affinity estimate (log intensity, higher = more binding, comparable within an allelic series)
- binding signal (ALX1 [14]): 6.43 upbm affinity estimate (log intensity, higher = more binding, comparable within an allelic series)
- binding signal (MSX2 [18]): 9.42 upbm affinity estimate (log intensity, higher = more binding, comparable within an allelic series)
- binding signal (MSX2 [20]): 9.41 upbm affinity estimate (log intensity, higher = more binding, comparable within an allelic series)
- binding signal (ALX1 [16]): 6.4 upbm affinity estimate (log intensity, higher = more binding, comparable within an allelic series)

From publication PMC11006913
